The text below walks through data of ChEMBL document CHEMBL1961873, “Compounds: GSK PKIS; Assays: Nanosyn kinase panel” (2012).

Assay [1] has as its target Serine/threonine-protein kinase pim-2 (Homo sapiens) (UniProt Q9P1W9). The conditions noted are these: at 1 µM.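 Also: each value is a mean of the inhibition measurements against the kinase.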
Assay [2] has as its target Serine/threonine-protein kinase pim-3 (Homo sapiens) (UniProt Q86V86). The conditions noted are these: at 0.1 µM.
Assay [3] shares this target. The conditions noted are these: at 1 µM.
Assay [4] concerns the target T1, MAP kinase-activated protein kinase 5 (Homo sapiens) (UniProt Q8IW41).
T1 sequence (whole entry): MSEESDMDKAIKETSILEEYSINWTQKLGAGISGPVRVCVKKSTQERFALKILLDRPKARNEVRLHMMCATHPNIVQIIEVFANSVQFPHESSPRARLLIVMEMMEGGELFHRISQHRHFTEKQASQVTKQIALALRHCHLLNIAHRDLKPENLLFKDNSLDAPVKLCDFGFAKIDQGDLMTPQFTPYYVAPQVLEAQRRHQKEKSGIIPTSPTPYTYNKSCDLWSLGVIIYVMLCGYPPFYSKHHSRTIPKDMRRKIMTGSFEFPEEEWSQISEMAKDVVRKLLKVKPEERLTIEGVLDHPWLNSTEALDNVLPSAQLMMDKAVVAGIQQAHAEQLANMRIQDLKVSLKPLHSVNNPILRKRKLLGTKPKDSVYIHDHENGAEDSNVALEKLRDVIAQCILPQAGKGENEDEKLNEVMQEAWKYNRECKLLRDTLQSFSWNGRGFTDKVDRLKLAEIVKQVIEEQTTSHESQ
The conditions noted are these: at 0.1 µM.

For assay [5], the target named is T1, MAP kinase-activated protein kinase 5 (Homo sapiens). The conditions noted are these: at 1 µM.
Assay [6] deals with Serine/threonine-protein kinase SIK1 (Homo sapiens) (UniProt P57059). The conditions noted are these: at 0.1 µM.
Sequence of Serine/threonine-protein kinase SIK1 (Homo sapiens) (P57059 whole entry): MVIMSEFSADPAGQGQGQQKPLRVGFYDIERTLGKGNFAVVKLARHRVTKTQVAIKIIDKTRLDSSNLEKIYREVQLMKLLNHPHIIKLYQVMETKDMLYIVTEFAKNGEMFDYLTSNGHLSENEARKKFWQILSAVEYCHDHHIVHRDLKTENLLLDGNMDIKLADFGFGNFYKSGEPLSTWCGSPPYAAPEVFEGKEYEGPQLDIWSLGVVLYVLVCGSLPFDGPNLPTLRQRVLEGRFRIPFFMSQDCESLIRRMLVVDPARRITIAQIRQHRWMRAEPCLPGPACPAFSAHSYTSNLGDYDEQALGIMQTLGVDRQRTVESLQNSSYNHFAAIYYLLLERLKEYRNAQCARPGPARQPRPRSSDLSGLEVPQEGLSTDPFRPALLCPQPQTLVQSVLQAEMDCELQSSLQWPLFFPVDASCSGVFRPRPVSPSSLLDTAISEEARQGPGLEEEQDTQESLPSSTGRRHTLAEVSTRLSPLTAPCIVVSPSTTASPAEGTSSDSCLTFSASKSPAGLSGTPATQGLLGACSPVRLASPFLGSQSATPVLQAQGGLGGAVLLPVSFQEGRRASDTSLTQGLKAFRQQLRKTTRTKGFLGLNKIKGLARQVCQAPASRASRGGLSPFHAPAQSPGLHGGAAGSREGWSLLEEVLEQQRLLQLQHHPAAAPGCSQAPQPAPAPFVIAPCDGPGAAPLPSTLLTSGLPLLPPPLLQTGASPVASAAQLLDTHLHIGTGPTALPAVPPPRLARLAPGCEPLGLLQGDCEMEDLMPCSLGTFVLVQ
Assay [7] has the same target. The conditions noted are these: at 1 µM.
Assay [8] has as its target Serine/threonine-protein kinase SIK2 (Homo sapiens) (UniProt Q9H0K1). The conditions noted are these: at 0.1 µM.
Assay [9] shares this target. The conditions noted are these: at 1 µM.
Assay [10] addresses T2, Serine/threonine-protein kinase TBK1 (Homo sapiens) (UniProt Q9UHD2).
T2 sequence (whole entry): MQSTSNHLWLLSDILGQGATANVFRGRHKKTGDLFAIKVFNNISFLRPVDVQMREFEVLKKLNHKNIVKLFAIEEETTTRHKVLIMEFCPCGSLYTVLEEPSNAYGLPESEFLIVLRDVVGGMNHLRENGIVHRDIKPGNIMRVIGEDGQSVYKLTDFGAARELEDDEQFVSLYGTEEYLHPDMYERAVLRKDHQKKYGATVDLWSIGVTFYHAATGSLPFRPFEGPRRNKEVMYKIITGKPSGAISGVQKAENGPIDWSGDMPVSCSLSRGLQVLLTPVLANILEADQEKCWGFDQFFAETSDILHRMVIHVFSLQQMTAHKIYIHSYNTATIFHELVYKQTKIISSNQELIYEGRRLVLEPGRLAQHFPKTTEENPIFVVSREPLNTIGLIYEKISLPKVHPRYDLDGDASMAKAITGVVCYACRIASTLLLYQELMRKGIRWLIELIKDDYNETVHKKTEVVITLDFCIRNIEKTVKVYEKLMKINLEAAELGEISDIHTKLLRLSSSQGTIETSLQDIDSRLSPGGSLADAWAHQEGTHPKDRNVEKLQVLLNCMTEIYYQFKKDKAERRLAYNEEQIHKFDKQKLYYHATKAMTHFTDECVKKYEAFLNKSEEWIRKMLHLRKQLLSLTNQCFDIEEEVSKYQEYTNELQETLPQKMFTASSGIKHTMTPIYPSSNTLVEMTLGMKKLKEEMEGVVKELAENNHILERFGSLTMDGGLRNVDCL
The conditions noted are these: at 0.1 µM.

Assay [11] has as its target T2, Serine/threonine-protein kinase TBK1 (Homo sapiens). The conditions noted are these: at 1 µM.
The target in assay [12] is T3, Testis-specific serine/threonine-protein kinase 1 (Homo sapiens) (UniProt Q9BXA7).
T3 sequence (whole entry): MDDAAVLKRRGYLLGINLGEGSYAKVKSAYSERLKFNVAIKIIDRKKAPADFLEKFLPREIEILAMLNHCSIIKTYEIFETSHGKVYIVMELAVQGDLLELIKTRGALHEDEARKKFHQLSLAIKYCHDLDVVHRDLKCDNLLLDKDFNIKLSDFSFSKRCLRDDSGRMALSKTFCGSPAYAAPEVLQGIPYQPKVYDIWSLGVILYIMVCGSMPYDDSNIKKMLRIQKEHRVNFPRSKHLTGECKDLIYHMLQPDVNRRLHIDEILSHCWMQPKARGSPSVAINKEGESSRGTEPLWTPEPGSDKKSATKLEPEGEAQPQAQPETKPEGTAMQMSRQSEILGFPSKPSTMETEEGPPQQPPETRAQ
The conditions noted are these: at 0.1 µM.

Assay [13] addresses T3, Testis-specific serine/threonine-protein kinase 1 (Homo sapiens). The conditions noted are these: at 1 µM.
Assay [14] concerns the target T4, Testis-specific serine/threonine-protein kinase 2 (Homo sapiens) (UniProt Q96PF2).
T4 sequence (whole entry): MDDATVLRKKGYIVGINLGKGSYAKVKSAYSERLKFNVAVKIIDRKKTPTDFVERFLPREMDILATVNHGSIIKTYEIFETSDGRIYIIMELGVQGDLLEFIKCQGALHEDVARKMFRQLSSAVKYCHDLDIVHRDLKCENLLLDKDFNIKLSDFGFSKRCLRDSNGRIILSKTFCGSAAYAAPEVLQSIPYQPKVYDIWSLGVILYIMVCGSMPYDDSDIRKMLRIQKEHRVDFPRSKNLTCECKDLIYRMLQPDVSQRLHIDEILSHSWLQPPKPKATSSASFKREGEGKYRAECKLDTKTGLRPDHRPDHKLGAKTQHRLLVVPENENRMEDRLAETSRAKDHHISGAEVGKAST
The conditions noted are these: at 0.1 µM.

The target of assay [15] is T4, Testis-specific serine/threonine-protein kinase 2 (Homo sapiens). The conditions noted are these: at 1 µM.
In assay [16] the target is Casein kinase I isoform alpha (Homo sapiens) (UniProt P48729). The conditions noted are these: at 0.1 µM.
Sequence of Casein kinase I isoform alpha (Homo sapiens) (P48729 2-337 limits assumed): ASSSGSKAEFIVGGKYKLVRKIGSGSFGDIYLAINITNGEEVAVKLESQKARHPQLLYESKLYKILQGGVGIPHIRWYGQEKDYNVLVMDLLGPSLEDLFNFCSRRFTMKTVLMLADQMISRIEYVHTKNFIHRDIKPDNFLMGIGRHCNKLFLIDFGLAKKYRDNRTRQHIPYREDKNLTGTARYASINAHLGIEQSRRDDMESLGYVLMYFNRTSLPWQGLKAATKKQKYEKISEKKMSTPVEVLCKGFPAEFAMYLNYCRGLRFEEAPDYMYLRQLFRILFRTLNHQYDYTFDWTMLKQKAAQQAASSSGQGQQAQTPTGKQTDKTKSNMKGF
Assay [17] shares this target. The conditions noted are these: at 1 µM.
The target in assay [18] is Casein kinase I isoform gamma-1 (Homo sapiens) (UniProt Q9HCP0). The conditions noted are these: at 0.1 µM.
Sequence of Casein kinase I isoform gamma-1 (Homo sapiens) (Q9HCP0 whole entry, looked up, canonical isoform): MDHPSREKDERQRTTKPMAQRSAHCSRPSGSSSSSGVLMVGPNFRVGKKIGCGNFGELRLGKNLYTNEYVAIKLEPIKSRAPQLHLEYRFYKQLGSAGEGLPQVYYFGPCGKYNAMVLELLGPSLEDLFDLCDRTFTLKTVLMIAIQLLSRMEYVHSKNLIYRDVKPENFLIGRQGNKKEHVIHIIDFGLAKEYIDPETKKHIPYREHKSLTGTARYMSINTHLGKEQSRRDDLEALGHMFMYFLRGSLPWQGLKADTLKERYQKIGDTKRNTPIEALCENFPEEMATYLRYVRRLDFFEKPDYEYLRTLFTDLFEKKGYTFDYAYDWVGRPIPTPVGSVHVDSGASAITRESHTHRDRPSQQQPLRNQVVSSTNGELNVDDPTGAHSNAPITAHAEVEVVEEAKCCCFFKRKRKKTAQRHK
Assay [19] shares this target. The conditions noted are these: at 1 µM.
Assay [20] deals with Casein kinase I isoform gamma-2 (Homo sapiens) (UniProt P78368). The conditions noted are these: at 0.1 µM.
Sequence of Casein kinase I isoform gamma-2 (Homo sapiens) (P78368 whole entry, looked up, canonical isoform): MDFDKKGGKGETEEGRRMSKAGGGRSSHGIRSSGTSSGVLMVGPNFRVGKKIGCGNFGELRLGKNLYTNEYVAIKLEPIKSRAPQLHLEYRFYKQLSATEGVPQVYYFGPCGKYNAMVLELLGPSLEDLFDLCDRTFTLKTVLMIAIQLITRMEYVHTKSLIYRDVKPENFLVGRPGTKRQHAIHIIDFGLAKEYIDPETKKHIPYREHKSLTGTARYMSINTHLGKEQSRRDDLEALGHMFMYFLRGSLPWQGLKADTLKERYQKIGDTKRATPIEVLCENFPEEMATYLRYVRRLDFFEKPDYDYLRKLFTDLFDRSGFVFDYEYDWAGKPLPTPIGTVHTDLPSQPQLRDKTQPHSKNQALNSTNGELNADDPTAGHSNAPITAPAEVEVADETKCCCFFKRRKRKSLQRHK

The structures appear in SMILES notation.

Sequence of Serine/threonine-protein kinase SIK2 (Homo sapiens) (Q9H0K1 whole entry, looked up): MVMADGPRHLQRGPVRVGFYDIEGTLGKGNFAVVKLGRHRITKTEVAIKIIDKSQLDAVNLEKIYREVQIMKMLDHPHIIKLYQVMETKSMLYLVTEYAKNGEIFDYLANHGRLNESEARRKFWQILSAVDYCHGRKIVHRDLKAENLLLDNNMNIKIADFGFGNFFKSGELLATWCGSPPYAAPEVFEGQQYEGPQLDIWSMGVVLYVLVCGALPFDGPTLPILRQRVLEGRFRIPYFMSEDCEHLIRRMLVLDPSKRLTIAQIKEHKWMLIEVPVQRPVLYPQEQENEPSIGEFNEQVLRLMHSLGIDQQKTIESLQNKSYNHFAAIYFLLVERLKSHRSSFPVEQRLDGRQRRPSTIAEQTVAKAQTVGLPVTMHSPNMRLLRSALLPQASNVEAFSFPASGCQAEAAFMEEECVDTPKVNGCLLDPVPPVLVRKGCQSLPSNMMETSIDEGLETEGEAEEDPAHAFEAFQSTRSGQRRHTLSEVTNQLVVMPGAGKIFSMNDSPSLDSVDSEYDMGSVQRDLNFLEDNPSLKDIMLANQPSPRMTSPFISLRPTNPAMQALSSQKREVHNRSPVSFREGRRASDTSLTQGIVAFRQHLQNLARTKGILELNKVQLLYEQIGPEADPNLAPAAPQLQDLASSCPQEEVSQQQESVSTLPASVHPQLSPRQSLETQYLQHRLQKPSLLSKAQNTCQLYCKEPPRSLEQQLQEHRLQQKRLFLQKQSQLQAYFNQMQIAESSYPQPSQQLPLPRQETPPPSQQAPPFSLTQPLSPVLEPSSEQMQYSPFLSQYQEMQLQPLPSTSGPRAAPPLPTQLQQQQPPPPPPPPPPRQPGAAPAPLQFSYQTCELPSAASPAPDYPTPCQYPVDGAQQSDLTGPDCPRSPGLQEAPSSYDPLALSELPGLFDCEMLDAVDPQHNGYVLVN
Sequence of Serine/threonine-protein kinase pim-2 (Homo sapiens) (Q9P1W9 whole entry, looked up): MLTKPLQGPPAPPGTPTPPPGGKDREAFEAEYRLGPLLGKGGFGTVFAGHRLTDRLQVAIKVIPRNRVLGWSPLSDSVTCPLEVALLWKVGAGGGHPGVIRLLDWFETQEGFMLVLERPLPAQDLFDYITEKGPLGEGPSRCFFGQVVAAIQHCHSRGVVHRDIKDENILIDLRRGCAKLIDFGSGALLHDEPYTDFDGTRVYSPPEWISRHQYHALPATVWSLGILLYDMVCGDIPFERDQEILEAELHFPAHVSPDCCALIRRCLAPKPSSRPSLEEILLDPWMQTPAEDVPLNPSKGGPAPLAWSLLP

Turning to `Fc1ccc(-c2nn3ncccc3c2-c2ccnc(Nc3ccc4c(c3)OCCO4)n2)cc1`, the inhibition in [1] is -0.97%; in assay [2], -2.21%; in assay [3], -3.73%; in assay [4], 0.63%; in [5], 0.49%; in assay [6], 10.5%. Besides, the inhibition in assay [7] turned out to be 38.4%; in assay [8], 18.8%; in [9], 44.6%; in [10] it was 5.89%; in assay [11], 4.55%; in assay [12], 4.06%. The inhibition in [13] turned out to be 2.68%; in [14], 1.3%; in [15], 1.02%; in assay [16] it was 39.5%; in assay [17] it was 72.5%; in assay [18] it was 14.8%. Also, the inhibition in [19] is 58.5%; in assay [20] it was 11.1%.

Turning to `CN1CCC(n2cnc(-c3ccc(F)cc3)c2-c2ccnc(N)n2)CC1`, the inhibition in assay [1] was determined as 6.09%; in assay [2], 2.48%; in [3], 21.3%; in assay [4], 1%; in [5], 1.6%; in [6], 2.58%. Also, the inhibition in assay [7] was 7.47%; in assay [8] it was 7.38%; in assay [9], 21.9%; in assay [10], -1.27%; in assay [11] it was 3.54%; in assay [12], 2.05%. Also, the inhibition in assay [13] turned out to be 3.07%; in assay [14], 2.28%; in assay [15], 1.61%; in assay [16], 30.1%; in assay [17], 73.1%; in [18] it was 1.88%. Also, the inhibition in assay [19] came out at 9.03%; in assay [20], 1.68%.

As for `N#Cc1c(NC(=O)CN2CCOCC2)sc2c1CCCC2`, the inhibition was found to be 1.1% in [1]; 0.45% in assay [2]; 1.12% in [3]; 1.41% in assay [4]; 2.49% in assay [5]; 0.17% in assay [6]. Further, the inhibition in assay [7] was 6.91%; in [8] it was 5.2%; in assay [9] it was 8.69%; in assay [10] it was 1.76%; in assay [11], 4.24%; in assay [12], -0.56%. For the same compound, the inhibition in [13] is 3.34%; in assay [14], 1.22%; in [15] it was 2.29%; in assay [16], 6.79%; in [17] it was 6.01%; in assay [18] it was 3.78%. Also, the inhibition in [19] was determined as 5.69%; in assay [20], 3.2%.

For `CCn1cc(-c2ccnc3[nH]ccc23)c(-c2cccc(NC(=O)Nc3ccc(OCc4ccccc4)cc3)c2)n1`, the inhibition in [1] is 0.13%; in assay [2], -0.81%; in [3], -1.13%; in assay [4], -0.44%; in assay [5] it was -0.98%; in assay [6] it was 1.1%. Besides, the inhibition is 3.35% in assay [7]; -4.91% in assay [8]; -0.71% in assay [9]; -0.45% in assay [10]; -0.26% in [11]; 1.75% in assay [12]. Besides, the inhibition in assay [13] is 1.5%; in assay [14], -0.38%; in assay [15] it was -0.63%; in assay [16], -1.12%; in assay [17], -1.47%; in [18], 1%. Besides, the inhibition was 1.59% in assay [19] and 0.29% in [20].

As to `COc1ccc(-c2cc(-c3c[nH]nc3-c3ccccn3)ccn2)cc1`, the inhibition amounted to 1.29% in assay [1]; 0.79% in assay [2]; 1.9% in [3]; 2.14% in assay [4]; 4.32% in assay [5]; 11.2% in [6]. Further, the inhibition in [7] was determined as 7.23%; in assay [8] it was 3.82%; in assay [9] it was 11.3%; in [10] it was 4.48%; in assay [11], 6.38%; in [12], 3.33%. Besides, the inhibition in [13] stood at 5.54%; in [14] it was 2.38%; in [15], 3.88%; in assay [16], 3.31%; in assay [17] it was 11.5%; in [18], 4.71%. Also, the results for the inhibition in [19] and in [20] were 5.78% and 3.51%, respectively.

Take `c1cc(-c2cnn3nc(N4CCOCC4)ccc23)nc(NC2CC2)n1`: the inhibition in assay [1] was 0.92%; in assay [2] it was -0.59%; in assay [3], 4.8%; in assay [4], 1.08%; in assay [5] it was 0.41%; in assay [6], 7.04%. Also, the inhibition in assay [7] was determined as 5.66%; in assay [8] it was 6.34%; in assay [9], 7.7%; in assay [10], 3.02%; in [11] it was 6.36%; in assay [12], 2.66%. Further, the inhibition is 5.12% in [13]; 0.16% in [14]; -3.76% in [15]; 5.43% in assay [16]; 15.8% in assay [17]; 3.42% in assay [18]. Also, the inhibition in [19] came out at 8.05%; in assay [20], 3.35%.

In general, inhibition refers to the relative decrease from the control value, in per cent.
